# Screening data deposited in PubChem BioAssay by several laboratories.
# A3A deaminase: APOBEC3A ssDNA deaminase inhibitors, primary screen, selectivity assay for APOBEC3G inhibitor project, biochemical, FAM/TAMRA oligo cleavage fluorescence; recombinant A3A, FAM/TAMRA ssDNA deamination fluorescence; 330,000 tested, 0.41% active; inhibition, % at 20 µM; DNA dC->dU-editing enzyme APOBEC-3A (Homo sapiens), P31941;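 active = at least 40% inhibition at 20 µM here, with at most 30% in a related deaminase screen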
# Target sequence (P31941 whole entry, looked up): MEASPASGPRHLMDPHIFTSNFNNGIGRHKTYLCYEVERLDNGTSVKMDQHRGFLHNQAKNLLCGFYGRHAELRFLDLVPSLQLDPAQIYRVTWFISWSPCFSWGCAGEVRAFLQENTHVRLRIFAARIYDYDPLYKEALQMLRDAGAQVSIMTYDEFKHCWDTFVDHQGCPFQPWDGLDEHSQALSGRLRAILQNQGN
# M18AAP inhibitor: PfM18AAP inhibitors, malaria aminopeptidase, primary screen, biochemical, QFRET, recombinant enzyme; M18 aspartyl aminopeptidase (Plasmodium falciparum 3D7); H-Glu-NHMec fluorogenic cleavage; inhibition, % at 7.35 µM; 290,000 tested, 1.2% active;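 active = inhibition above the campaign mean inhibition over all tested compounds plus 3 SD, cut at about 28% in these data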
# A3G deaminase: APOBEC3G DNA deaminase inhibitors, primary screen, biochemical, fluorescence, single-stranded DNA substrate, uHTS; DNA dC->dU-editing enzyme APOBEC-3G (Homo sapiens), Q9HC16; recombinant A3G, ssDNA deamination FAM/TAMRA fluorescence; inhibition, % at 20 µM; 330,000 tested, 0.28% active;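 active = inhibition of at least 40% at 20 µM, with no more than 30% in the related APOBEC3A deaminase screen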
# CendR NRP1 mod: modulators of CendR peptide binding to NRP-1, primary screen, biochemical, fluorescence polarization, uHTS. Neuropilin-1 (Homo sapiens), O14786. inhibition, % at 25 µM. 360,000 tested, 0.85% active. FAM-RPARPAR peptide binding to NRP-1;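 active = inhibition or corrected inhibition above about 18%, plus a signal ratio from 0.5 to 1.5, limit read from the data, passing the limit was not always enough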
# ALR H2O2 inh: inhibitors of human ALR sulfhydryl oxidase, primary screen, biochemical, H2O2 detection, HRP-luminol luminescence, single point | inhibition, % (test concentration not listed) | purified ALR, DTT oxidation | AID 485317, 2010 | FAD-linked sulfhydryl oxidase ALR (Homo sapiens), P55789 | 290,000 tested, 3.8% active;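 active = mean replicate inhibition above about 79%, with every replicate also reaching it, limit read from the data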
# Target sequence (P55789 whole entry, looked up): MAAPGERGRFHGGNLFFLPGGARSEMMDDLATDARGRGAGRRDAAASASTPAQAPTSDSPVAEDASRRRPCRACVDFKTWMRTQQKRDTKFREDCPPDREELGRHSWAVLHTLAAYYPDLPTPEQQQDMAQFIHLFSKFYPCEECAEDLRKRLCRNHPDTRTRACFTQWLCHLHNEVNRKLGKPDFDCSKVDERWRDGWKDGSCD
# CR mimetic SO: reduction of superoxide in aged yeast, primary screen, HTS | superoxide response (% of plate mean), % at 10 µM | 330,000 tested, 0.18% active | S. cerevisiae aged cells, superoxide DHE fluorescence; stronger effect = lower value;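 active = superoxide response under a set limit, about three screen SD below normal, cut at about 65% in these data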;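 note: yeast aged for seven days with compound at 30 °C before DHE staining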
# Numbers stand for hits; - = inactive; . = no result shown. In the library only some 5.2% were active in any assay of this set; here they are far more common.
SMILES,A3A deaminase,M18AAP inhibitor,A3G deaminase,CendR NRP1 mod,ALR H2O2 inh,CR mimetic SO
COc1ccc(Br)cc1C(=O)N/N=C/c1ccc([N+](=O)[O-])cc1,-,-,-,-,-,-
COc1ccc(-c2nn(-c3ccccc3)cc2CO)cc1,-,-,-,-,-,-
O=C(Nn1cnc2ccccc2c1=O)c1cccc(Cl)c1,-,-,-,-,-,-
COc1ccccc1NC(=S)Nc1ccccn1,-,-,-,-,82,-
CCOCCCn1c(=S)[nH]c2ncccc2c1=O,-,-,-,-,-,-
c1ccc2c(CSCCc3ccncc3)cccc2c1,-,-,-,-,99.7,-
CCN1CCCC1CNC(=O)CCc1nnc(CCC2CCCCC2)o1 (stereo not given),-,-,-,-,100.2,-
O=C(c1ccc(=O)[nH]c1)N1CCN(S(=O)(=O)c2cc(C(F)(F)F)ccc2Cl)CC1,-,-,-,-,.,-
COc1cc(OC)c(NC(=O)CCc2ccccc2)cc1Cl,-,-,-,-,-,-
CN(Cc1nc(-c2ccccn2)no1)S(=O)(=O)c1ccc(Br)cc1,-,-,-,28,-,-
O=C(O)c1ccc(N/N=C/c2ccc(-c3cc(Cl)ccc3Cl)o2)cc1,-,-,-,-,-,-
O=C(C1CCCO1)N1CCN(S(=O)(=O)c2cc(F)ccc2F)CC1 (stereo not given),-,-,-,-,-,-
CC1(C)CC(=O)/C(=C\c2cccc([N+](=O)[O-])c2)C(C)(C)N1,-,-,-,31,-,-
COc1ccc(NC(=O)CSc2nc3c(sc4ccccc43)c(=O)n2CCCN2CCCC2)cc1,-,-,-,-,99,-
Cc1oc(-c2ccccc2F)nc1CS(=O)CC(=O)NCc1ccc(F)cc1 (stereo not given),-,-,-,-,98.6,-
COc1ccc(-c2csc(C(NC(C)=O)c3cccc(F)c3)n2)cn1 (stereo not given),.,.,.,26.6,.,.
C=CC[n+]1c(C)csc1Nc1ccc(C)cc1,-,-,-,-,99,-
COc1ccc(/C=N/NC(=O)c2ccccc2Cl)cc1CSc1nc2ccccc2s1,-,-,-,31,-,-
Cc1ccc(S(=O)(=O)NNC(=S)Nc2ccccc2)cc1,-,-,-,-,99,-
COc1ccc(C(=O)c2cnc3ccccc3c2-c2ccccc2)cc1,-,-,-,-,-,-
Oc1cccc(/C=N/Nc2nn3cnnc3c3ccccc23)c1,-,-,-,-,-,-
Cc1ccc(C)c(NC(=S)N2CCC(NC(=O)c3ccc(F)cc3)CC2)c1,-,-,-,-,.,-
CCOC(=O)c1sc(-c2ccccc2)cc1NC(=O)Nc1ccc([N+](=O)[O-])cc1,-,-,-,-,99,-
O=C(CS(=O)c1ccccc1[N+](=O)[O-])Oc1ccc(Br)cc1 (stereo not given),-,-,-,-,78.3,-
C/C(=N\NC(=O)COc1ccc(C#N)cc1)c1ccc(N2CCOCC2)cc1,-,-,-,-,99,-
SMILES,A3A deaminase,M18AAP inhibitor,A3G deaminase,CendR NRP1 mod,ALR H2O2 inh,CR mimetic SO
CC(=O)N1CCc2cc(S(=O)(=O)NCCCN3CCC(C)CC3)ccc21,-,-,-,-,-,-
CCC(/C=C1\Oc2ccc(OC)cc2N1C)=C\c1sc2ccccc2[n+]1CCCS(=O)(=O)[O-],.,.,.,-,.,.
Cc1cc(Cl)ccc1NNC(=O)c1c(C)noc1C,-,-,-,-,-,-
CC(=O)N1CCN(S(=O)(=O)c2cccc(C(=O)Nc3ccccc3N3CCCC3)c2)CC1,-,.,-,-,97,-
Cc1oc2c(O)c(O)ccc2c(=O)c1-c1ccccc1,-,.,-,-,99,-
O=C(CCc1ccccc1)NNC(=S)NCCc1ccccc1,-,-,-,-,-,-
CCOc1ncccc1C(=O)Nc1nc(SC)ns1,-,-,-,-,-,-
CCOc1ccc(S(=O)(=O)NC(C)C(=O)NCc2ccccn2)cc1 (stereo not given),-,-,-,-,-,-
O=C1CSC2=NCN(c3ccc4c(c3)OCO4)CN12,-,-,-,-,-,-
CC(C(=O)O)N1C(=O)/C(=C/C=C/c2ccco2)SC1=S (stereo not given),-,-,-,-,97,-
Cc1ccc(Nc2nc(CSc3nnnn3C)cs2)cc1,-,-,-,-,99,-
CCC(C)NC(=O)[C@H]1N2C(=O)c3c(ccc(OC)c3OC)C2SC1(C)C (stereo not given in full),-,-,-,-,-,-
COc1cc(-c2ccc(NC(C)=O)c(OC)c2)ccc1NC(C)=O,-,-,-,-,.,-
Cc1ccc(-c2nc(CSCC(=O)NCCCN3CCOCC3)c(C)o2)cc1,-,-,-,-,97,-
C=CC[n+]1c(-c2ccc(Cl)cc2Cl)csc1Nc1ccc(NC(C)=O)cc1,-,-,-,-,-,-
S=C(NCCc1ccc(Cl)cc1)NCc1ccccc1,-,-,-,-,-,-
COc1ccc(S(=O)(=O)NNC(=O)c2ccc([N+](=O)[O-])cc2)cc1,-,-,-,-,-,-
CC(=O)OCC1=C(C(=O)O)N2C(=O)C(NC(=O)COc3ccc(F)cc3)C2SC1 (stereo not given),-,.,-,-,.,.
O=C(c1cc(-c2ccc(O)cc2)on1)N1CCCCCC1,-,-,-,-,99,-
CCOc1cc(C2C3=C(CC(C)(C)CC3=O)OC3=C2C(=O)CC(C)(C)C3)cc([N+](=O)[O-])c1O,-,-,-,-,.,-
CN1CCN(C(=O)c2cnn(-c3ccccc3)c2NC(=O)c2ccccc2Br)CC1,-,-,-,-,-,-
C/C(=N\NC(=O)c1ccncc1)c1ccc(N(C)C)cc1,-,-,-,-,91,-
C[C@H](NC(=O)c1ccc(Cl)cc1)C(=O)OCn1nnc2ccccc2c1=O,-,.,-,-,-,-
CC(C)Cc1csc(NC(=O)c2ccc(Cl)cc2)c1C(=O)O,-,-,-,-,-,-
Cc1nc(SCc2ccc(O)c([N+](=O)[O-])c2)n[nH]1,-,-,-,-,-,-
CCCCOc1ccc(C(=O)N/C(=C/C=C/c2ccccc2)C(=O)O)cc1,-,-,-,21,-,-
O=C(Nc1ccc(O)cc1)c1cc2n(n1)C(C(F)(F)F)CC(c1ccco1)N2 (stereo not given),-,-,-,-,99,-
CC(C)NS(=O)(=O)c1ccc2c(c1)NCC2,-,-,-,-,98.7,-
O=C(CCc1ccccc1)NNC(=S)NC(=O)c1ccccc1,-,-,-,-,97.6,-
